The supplement of paper PMC6089552
The whole screen tested about 3,200 compounds, of which about 300 (9.4%) showed activity. What follows is part of a selection rich in actives, with near analogues and random picks from the rest.

Test system: A673/TR/shEF
Experiment: cell viability (LOESS-normalised, relative to median of negative controls) (log2 ratio); higher = more viable cells (less compound effect), active = hit call of the paper (over 3 MAD below the median)
Details: treatment time: 72 h
Summary of the method: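 Viability of A673/TR/shEF Ewing sarcoma cells was determined by CellTiter-Glo luminescence. The cells, at 1,500 per well in 384-well plates, were grown with or without doxycycline from 24 h before compound addition to switch on EWS-FLI1 shRNA knockdown, then exposed for three days to library compounds at two or more concentrations or to DMSO controls. Signals were LOESS-corrected plate by plate, normalised to the negative-control median and log2-transformed.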

[1] = 0.25 µM, library screen: screen1, EWS-FLI1 expression: high (no doxycycline)
[2] = 0.25 µM, library screen: screen1, EWS-FLI1 expression: low (doxycycline-induced shRNA knockdown)
[3] = 2.5 µM, library screen: screen1, EWS-FLI1 expression: high (no doxycycline)
[4] = 2.5 µM, library screen: screen1, EWS-FLI1 expression: low (doxycycline-induced shRNA knockdown)
[5] = 0.025 µM, library screen: screen2, EWS-FLI1 expression: high (no doxycycline)
[6] = 0.025 µM, library screen: screen2, EWS-FLI1 expression: low (doxycycline-induced shRNA knockdown)
[7] = 0.25 µM, library screen: screen2, EWS-FLI1 expression: high (no doxycycline)
[8] = 0.25 µM, library screen: screen2, EWS-FLI1 expression: low (doxycycline-induced shRNA knockdown)
[9] = 2.5 µM, library screen: screen2, EWS-FLI1 expression: high (no doxycycline)
[10] = 2.5 µM, library screen: screen2, EWS-FLI1 expression: low (doxycycline-induced shRNA knockdown)
[11] = 25 µM, library screen: screen2, EWS-FLI1 expression: high (no doxycycline)
[12] = 25 µM, library screen: screen2, EWS-FLI1 expression: low (doxycycline-induced shRNA knockdown)

Measured: cell viability (log2)

CC(=O)C1=C(O)[C@@H]2[C@H]3c4c[nH]c5cccc(c45)C[C@H]3C(C)(C)N2C1=O
inactive: [1] 0.0498 | [2] 0.042 | [3] 0.0855 | [4] 0.00492

COc1cc2c(c(OC)c1OC)-c1ccc(OC)c(=O)cc1[C@@H](NC(C)=O)CC2
active: [1] -4.23 | [2] -0.935 | [7] -3.33 | [8] -0.503 | [3] -4.18 | [4] -0.869 | [9] -3.21 | [10] -0.472 | [11] -3.45 | [12] -0.515
inactive: [5] 0.127 | [6] 0.0363

COc1cc2c(cc1OC)C(=O)c1ccc(OC)c(OC)c1OCC(=O)C2
inactive: [1] 0.0297 | [2] 0.0329 | [3] 0.104 | [4] 0.0978

COc1cc2c(c(OC)c1OC)-c1ccc(O)c(=O)cc1C(NC(C)=O)CC2 (stereo unspecified)
inactive: [1] 0.0964 | [2] 0.0193
active: [3] -1.1 | [4] -0.493

COc1ccc2c(c1O)-c1c(OC)c(OC)cc3c1[C@H](C2)N(C)CC3
inactive: [1] -0.01 | [2] -0.0109 | [3] 0.111 | [4] 0.131

C=C(C)c1cc2cc(C(C)=O)c(O)cc2o1
inactive: [1] 0.113 | [2] 0.098 | [3] 0.0228 | [4] 0.00912

OCC(O)Cc1ccc2c(c1)OCO2 (stereo unspecified)
inactive: [1] 0.0615 | [2] 0.039 | [3] 0.0501 | [4] 0.111

CC1(C)C(=O)[C@@H]2O[C@@H]2[C@@]2(C)C1C[C@@H](O)[C@]1(C)C2CC[C@@]2(C)[C@H](c3ccoc3)OC(=O)C3OC321 (stereo partly specified)
inactive: [1] 0.0599 | [2] 0.093 | [3] 0.0793 | [4] 0.18

CC1(C)C(=O)C=C[C@]2(C)[C@H]3CC[C@@]4(C)[C@H](c5ccoc5)OC(=O)[C@H]5O[C@]54[C@]3(C)[C@H](O)C[C@@H]12
inactive: [1] -0.0265 | [2] 0.039 | [3] 0.0641 | [4] 0.0262

Cc1ccccc1CN1CCN(Cc2ccc(F)cc2)CC1
inactive: [1] 0.0915 | [2] 0.13 | [3] 0.113 | [4] 0.0962

C[C@@H]1CC[C@@]2(OC1)O[C@H]1[C@@H](O)[C@H]3[C@@H]4CC[C@H]5C[C@@H](O[C@@H]6O[C@H](CO)[C@H](O[C@@H]7O[C@H](CO)C(O)[C@H](O[C@@H]8OC[C@@H](O)[C@H](O)[C@H]8O)[C@H]7O[C@@H]7O[C@H](CO)[C@H](O)[C@H](O[C@@H]8O[C@H](CO)[C@@H](O)[C@H](O)[C@H]8O)[C@H]7O)[C@H](O)[C@H]6O)[C@H](O)C[C@]5(C)[C@H]4CC[C@]3(C)[C@H]1[C@@H]2C (stereo partly specified)
inactive: [1] 0.0473 | [2] 0.00355 | [3] 0.099 | [4] 0.184

C[C@H]1CC[C@]2(NC1)O[C@H]1C[C@H]3[C@@H]4CC[C@H]5C[C@@H](O)CC[C@]5(C)[C@H]4CC[C@]3(C)[C@H]1[C@@H]2C
inactive: [1] 0.0391 | [2] 1.7e-05 | [3] 0.161 | [4] 0.0669

C[C@H]1CC[C@]2(NC1)O[C@H]1C[C@H]3[C@@H]4CC[C@H]5C[C@@H](O[C@@H]6O[C@H](CO)[C@H](O[C@@H]7O[C@H](CO)[C@@H](O)[C@H](O[C@@H]8OC[C@@H](O)[C@H](O)[C@H]8O)[C@H]7O[C@@H]7O[C@H](CO)[C@@H](O)[C@H](O)[C@H]7O)[C@H](O)[C@H]6O)CC[C@]5(C)[C@H]4CC[C@]3(C)[C@H]1[C@@H]2C
active: [3] -1.17 | [4] -1.98
inactive: [1] 0.0131 | [2] -0.12

CCNc1nc(Cl)nc(NC(C)C)n1
inactive: [1] 0.143 | [2] 0.0518 | [3] 0.132 | [4] 0.0856

CCC1(C2=NCCN2)Cc2ccccc2O1 (stereo unspecified)
inactive: [7] 0.203 | [8] 0.0265 | [9] 0.184 | [10] 0.0979

CC[C@@]1([C@H]2O[C@H]([C@H]3O[C@@](O)(CO)[C@H](C)C[C@@H]3C)C[C@H]2C)CC[C@H]([C@@]2(C)CC[C@]3(C[C@H](O)[C@@H](C)[C@@H]([C@H](C)[C@H](OC)[C@@H](C)C(=O)O)O3)O2)O1
active: [3] -0.325
inactive: [1] -0.0386 | [2] 0.12 | [4] 0.0352

CO[C@@H]1C[C@@H](C[C@H]2CC[C@H](C)[C@H]([C@@H](C)C(=O)O)O2)O[C@]2(O[C@](C)([C@H]3CC[C@@](C)([C@@H]4O[C@@H]([C@H]5O[C@@](O)(CO)[C@H](C)C[C@@H]5C)C[C@@H]4C)O3)C[C@H]2C)[C@@H]1C
active: [3] -0.685
inactive: [1] 0.0701 | [2] 0.147 | [4] -0.0408

CN1CCc2cc(O)cc3c2C1Cc1ccc(O)c(O)c1-3 (stereo unspecified)
inactive: [7] 0.248 | [8] 0.14 | [9] 0.197 | [10] 0.135

Nc1ccc2c(n1)[nH]c1ccccc12
inactive: [7] 0.156 | [8] 0.0674 | [9] 0.0702 | [10] 0.0934

Nc1ccc(CCN2CCN(c3cccc(C(F)(F)F)c3)CC2)cc1
inactive: [7] 0.0196 | [8] 0.0537 | [9] 0.131 | [10] 0.044

C[C@@H]1C[C@H]2CC(=O)[C@H]3CCCN4CCC[C@H]2[C@]34C1
inactive: [1] 0.103 | [2] 0.0455 | [3] 0.108 | [4] 0.0845

O=P1(N(CCCl)CCCl)NCCCO1 (stereo unspecified)
inactive: [5] 0.105 | [6] 0.0824 | 0.103 µM, library screen: screen3, EWS-FLI1 expression: high (no doxycycline) 0.146 | 0.103 µM, library screen: screen3, EWS-FLI1 expression: low (doxycycline-induced shRNA knockdown) 0.0804 | [1] 0.11 | [2] 0.163 | [7] 0.137 | [8] 0.0863 | 0.308 µM, library screen: screen3, EWS-FLI1 expression: high (no doxycycline) 0.0638 | 0.308 µM, library screen: screen3, EWS-FLI1 expression: low (doxycycline-induced shRNA knockdown) 0.0134 | 0.926 µM, library screen: screen3, EWS-FLI1 expression: high (no doxycycline) 0.0846 | 0.926 µM, library screen: screen3, EWS-FLI1 expression: low (doxycycline-induced shRNA knockdown) 0.061 | [3] 0.228 | [4] 0.17 | [9] 0.122 | [10] 0.0525 | 2.8 µM, library screen: screen3, EWS-FLI1 expression: high (no doxycycline) 0.114 | 2.8 µM, library screen: screen3, EWS-FLI1 expression: low (doxycycline-induced shRNA knockdown) 0.0823 | 8.3 µM, library screen: screen3, EWS-FLI1 expression: high (no doxycycline) 0.0653 | 8.3 µM, library screen: screen3, EWS-FLI1 expression: low (doxycycline-induced shRNA knockdown) 0.1 | [11] 0.0276 | [12] 0.165 | 25 µM, library screen: screen3, EWS-FLI1 expression: high (no doxycycline) 0.071 | 25 µM, library screen: screen3, EWS-FLI1 expression: low (doxycycline-induced shRNA knockdown) 0.141

Cc1c(N)nc([C@H](CC(N)=O)NC[C@H](N)C(N)=O)nc1C(=O)N[C@H](C(=O)N[C@H](C)[C@@H](O)[C@H](C)C(=O)N[C@H](C(=O)NCCc1nc(-c2nc(C(=O)NCCC[S+](C)C)cs2)cs1)[C@@H](C)O)[C@@H](OC1OC(CO)C(O)C(O)C1OC1OC(CO)C(O)C(OC(N)=O)C1O)c1cnc[nH]1 (stereo partly specified)
inactive: [1] 0.091 | [2] 0.105 | [3] 0.125 | [4] 0.052

C[C@]12CC[C@H](O)C[C@@H]1CC[C@@H]1[C@@H]2CC[C@]2(C)[C@@H](O)CC[C@@H]12
inactive: [1] 0.128 | [2] 0.00375 | [3] 0.117 | [4] 0.154

C[C@]12CC[C@H](O)C[C@H]1CC[C@@H]1[C@@H]2[C@H](O)C[C@]2(C)[C@@H](C3=CC(=O)OC3)CC[C@]12O
inactive: [1] 0.0899 | [2] -0.0779
active: [3] -0.259 | [4] -0.409

C[C@]12CC[C@@H](O)C[C@@H]1CC[C@@H]1[C@@H]2CC[C@]2(C)C(=O)CC[C@@H]12
inactive: [1] -0.00242 | [2] -0.00815 | [7] 0.137 | [8] 0.0672 | [3] 0.0414 | [4] 0.0708 | [9] 0.202 | [10] 0.0943

C[C@]12CC[C@H](O)C[C@@H]1CC[C@@H]1[C@@H]2CC[C@]2(C)C(=O)CC[C@@H]12
inactive: [1] 0.113 | [2] 0.0515 | [3] 0.101 | [4] 0.0566

C[C@]12CC[C@H](O)C[C@H]1CC[C@@H]1[C@@H]2C[C@@H](O)[C@]2(C)[C@@H](C3=CC(=O)OC3)CC[C@]12O
active: [3] -0.488 | [4] -0.691
inactive: [1] 0.0425 | [2] -0.036

C[C@]12CCC3C(CC[C@H]4C[C@H](O)CC[C@]34C)C1CC[C@@H]2O (stereo partly specified)
inactive: [1] 0.158 | [2] 0.216 | [3] 0.201 | [4] 0.106

CN1C2C[C@H](OC(=O)[C@H](CO)c3ccccc3)CC1[C@@H](O)C2 (stereo partly specified)
inactive: [1] 0.0376 | [2] 0.0137 | [3] 0.116 | [4] 0.0715

C=C1C2CC[C@@]3(C)[C@H](c4ccoc4)OC(=O)C[C@]13O[C@H]1CC(=O)C(C)(C)[C@H](C(OC(C)=O)C(=O)OC)[C@@]21C (stereo partly specified)
inactive: [1] 0.0428 | [2] 0.0583 | [3] 0.106 | [4] 0.119

CN1C2CCC1CC(OC(c1ccccc1)c1ccccc1N)C2 (stereo unspecified)
inactive: [1] 0.0792 | [2] 0.0013 | [7] 0.13 | [8] 0.107 | [3] 0.094 | [4] -0.0817 | [9] 0.165 | [10] 0.125

C[C@@H]1C(=O)O[C@H]2[C@H]1CC[C@@]1(C)C=CC(=O)[C@@]3(C)O[C@@]213
inactive: [1] -0.0341 | [2] 0.0137 | [3] 0.0354 | [4] 0.0553

COP(N)(=O)SC (stereo unspecified)
inactive: [1] 0.148 | [2] 0.0387 | [3] 0.151 | [4] 0.112

COc1cc(C(O)CN)ccc1O (stereo unspecified)
inactive: [7] 0.137 | [8] 0.137 | [9] 0.0316 | [10] 0.00185
